Each structure is given as a SMILES string. About 83,000 compounds went through this panel and 20% of them were active in at least one assay; those are over-represented in the sample as a whole.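 Growth was measured after 48 h exposure to one concentration of compound in 96-well plates. Values under 10 count as active.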 Values without a mark were called inactive. Calls of active or inactive are those of the source.

Experimental findings from PubChem BioAssay (NCI) are described below.

The first assay deals with K-562 leukemia. The assay can be described thus: NCI-60 one-dose screen, 48 h (100 = growth as untreated, 0 = no growth, -100 = all killed). The following applies: 10 µM.
`COc1cc(C(=O)n2nc(-c3cc(OC)c(OC)c(OC)c3)nc2N)cc(OC)c1OC`: the growth is 77.8%. Still for that read-out and setting: in the case of `COc1ccc(-c2n[nH]nc2-c2cc(OC)c(OC)c(OC)c2)cc1` it was 8.16% (active); in that of `C=CCN(CC=C)C(=O)[C@H](CC)[C@@H]1CC[C@@H](C)[C@@H]([C@H](C)[C@@H](O)[C@@H](C)C(=O)[C@H](CC)C2O[C@]3(C=C[C@@H](O)[C@]4(CC[C@@](C)([C@H]5CC[C@](O)(CC)[C@H](C)O5)O4)O3)[C@H](C)C[C@@H]2C)O1` (some centres undefined), 14.3%; in that of `O=C(Nc1cccc2c1CCCC2)c1cc2ccccc2cc1O`, 16.9%. Turning to `O=C1/C=C/[C@@H](O)[C@@H]2C[C@@H](O)C[C@H]2/C=C/CCC[C@H](CCc2ccc(NC(=S)Nc3ccc4c(c3)C(=O)OC43c4ccc(O)cc4Oc4cc(O)ccc43)cc2)O1`, the growth is 13.5%. Same read-out and setting: with `COc1cc(/C=C/c2cc(/C=C/c3ccc(O)c(OC)c3)nc(N)n2)ccc1O` the figure was 5.49% (active); with `CC(=O)Oc1cc(OC(C)=O)c2ccccc2c1OC(C)=O`, 70.5%. As to `CCOc1ccccc1/C=N\N=C\c1ccccc1O`, the growth was 75.5%.

For another assay, the system named is MALME-3M melanoma. Described as above. The following applies: 10 µM.
With `COc1ccc(/C=C2\CCCC3=C2NC(N)=NC3c2ccc(OC)cc2)cc1` (centres undefined), the growth was 99.6%. With `CN(C)CCCOc1cccc(NC2=C(Cl)C(=O)C(Nc3cccc(OCCCN(C)C)c3)=C(Cl)C2=O)c1`, the growth is -74.8% (active). For the molecule `N#CC1=C(N)Oc2cc(N)ccc2C1c1cccnc1` (centres undefined), the growth was 98.6%.

As for `COc1cc(/C=C/c2cc(/C=C/c3ccc(O)c(OC)c3)n(C(=O)Nc3ccc(C)cc3)n2)ccc1O`, the growth is 17.3%.

As for `Cc1ccc(-n2nnnc2N)c(C)c1`, the growth is 119%.

As for `CCCCN(CCCC)C(=O)[C@H](CC)[C@@H]1CC[C@@H](C)[C@@H]([C@H](C)[C@@H](O)[C@@H](C)C(=O)[C@H](CC)C2O[C@]3(C=C[C@@H](O)[C@]4(CC[C@@](C)([C@H]5CC[C@](O)(CC)[C@H](C)O5)O4)O3)[C@H](C)C[C@@H]2C)O1` (some centres undefined), the growth was -15.8% (active).

Consider `COc1ccc2c(c1)C(=O)/C(=C/c1ccc([N+](=O)[O-])o1)O2`, for which the growth was -77.8% (active).

Regarding `Cc1ccc(S(=O)(=O)N(C)CCCCCC(=O)O)cc1`, the growth is 98.5%. Same read-out and setting: with `NC1=NC(c2ccc(Cl)cc2)C2=C(N1)/C(=C/c1ccc(Cl)cc1)CCC2` (centres undefined) the figure was 97.7%; with `S=C(NCc1ccccc1)NCc1ccccc1`, 95.3%. On to `COc1cc2cc(Oc3ccc(NC(=O)c4ccccc4)cc3)c(C)nc2cc1OC`, for which the growth is 93.6%. As for `Cc1c(Cl)cccc1NC(=O)CN1CCOCC1`, the growth is 92.6%. With `C=CCN(CC=C)C(=O)[C@H](CC)[C@@H]1CC[C@@H](C)[C@@H]([C@H](C)[C@@H](O)[C@@H](C)C(=O)[C@H](CC)C2O[C@]3(C=CC(=O)[C@]4(CC[C@@](C)([C@H]5CC[C@](O)(CC)[C@H](C)O5)O4)O3)[C@H](C)C[C@@H]2C)O1` (some centres undefined), the growth was -25.1% (active). `CCN1CCN(CCC(=O)Nc2cccc(-n3cc(-c4ccncc4)c(-c4ccc(Cl)c(OC)c4)n3)c2)CC1`: the growth was -63.6% (active).

As to `Nc1ccn(Cc2nnc(CCC(=O)c3nc4ccccc4[nH]3)o2)c(=O)n1`, the growth was 90.9%. As to `Cc1ccc2nc(Cl)c(-c3nc4ccccc4o3)cc2c1`, the growth was 86.9%. The same measure, in the same setting: in the case of `C/C=C/CSC(C)(C)C(=O)NC` it was 111%; in that of `COc1cc2c(Nc3ccc(S(N)(=O)=O)cc3)ncnc2c(OC)c1OC`, 95%. On to `CC(=O)OC1C=CC(OC(C)=O)O1` (centres undefined), for which the growth is 89.7%.

Consider `CC(=O)C1N=NCC1c1ccccc1` (centres undefined), for which the growth is 95.2%. On the same count and under the same terms, with `O=C(CN(C1CCCCC1)C1CCCCC1)Nc1ccc(S(=O)(=O)c2ccc(NC(=O)CN(C3CCCCC3)C3CCCCC3)cc2)cc1` the figure was -67.4% (active); with `Cc1c[nH]c(=O)n(Cc2nnc(CCC(=O)c3nc4ccccc4[nH]3)o2)c1=O`, 47.8%. Turning to `O=C(CCn1cnc2c(cc(-c3ccccc3)n2-c2ccccc2)c1=O)Nc1ccc(F)cc1`, the growth was 51.4%. Same read-out and setting: in the case of `CN(C)CCOc1cccc(NC2=C(Cl)C(=O)C(Nc3cccc(OCCN(C)C)c3)=C(Cl)C2=O)c1` it was -74.8% (active); in that of `CN1CCN(CCC(=O)Nc2cccc(-n3cc(-c4ccncc4)c(-c4ccc(Cl)c(O)c4)n3)c2)CC1`, 47.6%; in that of `CC(=O)Nc1ccc(CC[C@H]2CCC/C=C/[C@@H]3C[C@H](O)C[C@H]3[C@H](O)/C=C/C(=O)O2)cc1`, -7.38% (active).
